# The list is not random: actives were taken first. Their share in the collection is about 4.1%.
# hcDAF-12 act: activators of H. contortus DAF-12 nuclear receptor; HEK293 hcDAF-12 lit1-tk-luc reporter, luminescence; 0% DMSO, 100% Δ7-dafachronic acid; activation, % at 6.8 µM; actives 1.4% (n = 370,000); AID 652067;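 active means activation above the mean of all tested compounds plus 3 SD, cut at about 5.5% in these data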
# DAX1 inh-1: inhibits human nuclear receptor DAX1; P51843; HEK293 Gal4-DAX1 luciferase reporter, luminescence; inhibition, % at 6.75 µM; actives 0.99% (n = 340,000);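 active means inhibition above the mean over all tested compounds plus 3 SD, cut at about 4.2% in these data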;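 further: inhibition shows as a rise in luminescence from relieved DAX1 repression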
# Target sequence (P51843 207-470 limits assumed): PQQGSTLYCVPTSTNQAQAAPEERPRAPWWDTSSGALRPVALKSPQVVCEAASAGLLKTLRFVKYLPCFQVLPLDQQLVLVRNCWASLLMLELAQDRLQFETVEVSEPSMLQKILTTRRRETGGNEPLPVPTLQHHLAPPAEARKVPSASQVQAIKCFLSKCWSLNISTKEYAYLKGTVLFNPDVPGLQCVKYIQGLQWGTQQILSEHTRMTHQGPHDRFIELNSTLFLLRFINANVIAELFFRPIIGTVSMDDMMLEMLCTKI
# DAX1 inh-2: blocks DAX1 repression of SF-1 activated StAR promoter; actives 1.1% (n = 370,000); HEK293T StAR-luciferase reporter, SF-1/DAX-1 repression relief; inhibition, % at 6.8 µM; AID 652010;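 active means inhibition above the mean over all tested compounds plus 3 SD, cut at about 3.6% in these data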;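 further: higher inhibition means more luminescence from relief of DAX-1 repression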
# ssDAF12 agonist: activators of S. stercoralis DAF-12 nuclear receptor. HEK293 ssDAF-12/GRIP1 lit1-tk-luc reporter, luminescence; % of 3 µM dafachronic acid response. AID 652126. actives 1% (n = 370,000). activation, % at 6.8 µM;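 active means activation above the mean over all tested compounds plus 3 SD, cut at about 0.9% in these data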
# hgDAF12 agonist: hgDAF-12 agonism, primary luciferase screen; HEK293 GAL4-hgDAF12 UAS-luciferase reporter, agonist luminescence; normalized to butyrate control; activation, % at 6.8 µM; actives 1.8% (n = 370,000);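 active means activation above a cutoff set at the mean of all screened compounds plus 3 SD, cut at about 10% in these data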
# Numbers stand for hits; . = inactive; / = no result shown.
SMILES,hcDAF-12 act,DAX1 inh-1,DAX1 inh-2,ssDAF12 agonist,hgDAF12 agonist
CCOc1ccc2nc(SCc3ccccc3C#N)sc2c1,.,.,.,.,11
CC(=O)C1=C(O)C(=O)N(CCc2c[nH]c3ccccc23)C1c1ccc(O)cc1 (stereo not drawn),.,4.4,.,.,.
COc1ccc(CNS(=O)(=O)c2ccc3c(c2)C(C)(C)C(=O)N3C)cc1,.,.,.,.,.
COc1ccc(/C=N/NC(=O)CN2CCCC2)cc1,.,.,.,.,.
COc1ccc(NC(C)=O)cc1NC(C)C(=O)Nc1ccccc1F (stereo not drawn),.,5.7,.,.,.
CC(NC(=O)CN1C(=O)NC2(CCCCC2)C1=O)c1ccc(S(N)(=O)=O)cc1 (stereo not drawn),.,.,3.9,.,.
CCc1ccc2oc(-c3ccc(NC(C)=O)cc3)nc2c1,5.8,.,.,1.1,11
Cc1ccc(NC(=O)N2CCC(N(C)CCC(C)C)CC2)cc1F,.,/,.,.,.
O=C(Nc1ccc([N+](=O)[O-])cc1Cl)c1cccc([N+](=O)[O-])c1,.,.,.,.,.
Cc1nc2cc(NC(=O)c3ccc(Br)s3)ccc2s1,.,.,.,.,11
O=[N+]([O-])c1cccc(S(=O)(=O)N2CCCCC2c2cccnc2)c1 (stereo not drawn),.,.,.,.,.
CCc1noc(C)c1C(=O)NNC(=O)c1nn(C)c(=O)c2ccccc12,.,.,.,.,.
COc1cccc(C2CCCCN(C)C2=O)c1 (stereo not drawn),.,4.6,.,.,.
Cc1ccc(NC(=O)Nc2ncnc3nc[nH]c23)cc1,.,.,.,.,12.2
CN(C)c1ccc(/C=N\NC(=O)c2cccc(S(=O)(=O)N(C)C)c2)cc1,.,/,.,.,.
COc1ccc(NC(=O)c2ccccc2NC(=O)c2ccccc2)cc1,.,.,.,.,.
FC(F)(F)Oc1cccc(Cn2ccc3ccc(-c4ccc5ccn(Cc6cccc(OC(F)(F)F)c6)c5c4)cc32)c1,.,/,.,.,.
Cc1nnc(NC(=O)c2ccc3c(c2)OCO3)s1,.,.,.,.,12.4
COc1cc(-c2coc3c(C(=O)Nc4ccc(C(C)C)cc4)cccc23)ccc1O,5.6,/,4.0,0.9,.
Cc1cccnc1NC(=O)C(C)N1C(=O)c2ccccc2C1=O (stereo not drawn),.,7.5,.,.,.
Cn1nccc1C(=O)N1CCc2c([nH]c3ccccc23)C1c1ccc(F)cc1 (stereo not drawn),.,.,.,1.0,.
O=C(Nc1cc(Cl)ccc1-n1cncn1)c1cc(F)c(F)c(F)c1F,.,.,.,.,.
Cc1ccc(/C=N\NC(=O)COc2ccc(C)cc2[N+](=O)[O-])cc1,.,7.0,.,.,.
COc1ccc(C(=O)OCC(=O)c2ccc3c(c2)NC(=O)CO3)cc1OC,.,.,.,.,.
COc1ccc(CN(CC#Cc2ccccc2)Cc2ccccc2)c(OC)c1,.,/,.,.,.
SMILES,hcDAF-12 act,DAX1 inh-1,DAX1 inh-2,ssDAF12 agonist,hgDAF12 agonist
Nc1[nH]c(C(=O)c2ccc(Br)cc2)c(-c2ccc(Br)cc2)c1C(=O)NCCc1c[nH]c2ccccc12,.,/,.,.,.
Cc1ccccc1/C=N/Nc1ncnc2nc[nH]c12,.,.,.,.,.
CC1(C)Cc2nc3sc(C(=O)NCCCO)c(N)c3cc2CO1,.,6.5,.,.,.
COc1cc(N(C(C)=O)c2ccc(O)c(C(=O)O)c2)c2ncccc2c1,.,.,.,.,.
CCn1cc(C(=O)N[C@@H](CCSC)C(=O)NCCCOC)c(=O)c2cc3c(cc21)OCO3,.,.,.,.,.
Cc1cccc(C2NC(=O)c3c(sc(C)c3C)N2)c1O (stereo not drawn),.,.,.,1.4,.
CCCCn1c(=N)n(CC(=O)c2ccc(OC)cc2)c2ccccc21,.,/,.,.,.
O=C(NC1CCCCN(Cc2cccc(C(F)(F)F)c2)C1=O)C1C2CC3CC(C2)CC1C3 (stereo not drawn),.,/,.,.,.
CN(C)S(=O)(=O)c1cccc(C(=O)N2CCN(C(=O)C3CCCO3)CC2)c1 (stereo not drawn),.,.,3.8,.,.
C#CCN1CC(N(C)CCOC(=O)CC2C=CCC2)CS1(=O)=O (stereo not drawn),.,/,.,.,.
Cc1cc2nc(-c3ccc(Cl)cc3)c(CC3CCCCC3)n2c(C)c1Br,6.1,/,.,1.4,.
O=C(N/N=C/c1ccco1)c1cccc(N2CCCC2=O)c1,.,.,.,.,11
Cc1ccc(SCC(=O)NCCc2ccc(F)cc2)cc1,.,.,.,.,.
Cc1cc(/C=N/NC(=O)c2cccs2)c(C)n1-c1ccccc1,.,.,.,.,.
Cc1cc(-c2n[nH]c(=S)n2N=Cc2cccc(Oc3ccccc3)c2)n[nH]1,.,/,.,.,.
CC(=O)Oc1cccc(C(=O)Nc2ccc(NC(=O)c3cccs3)cc2)c1,.,.,4.5,.,.
C[C@@H]1ON(C)[C@H]2C[C@H]3c4[nH]c5c(-c6ccc7c(c6)OCO7)cccc5c4CCN3C[C@@H]12,.,/,.,.,.
COC(=O)C1NN=C(C(=O)c2ccc(Cl)cc2)C1c1ccc(OC)cc1 (stereo not drawn),.,.,.,.,.
O=C(OC12CCCN(C1)/C(=C/c1cccc(Cl)c1)C2)C1CCCC1 (stereo not drawn),.,/,.,.,.
O=C(Nc1ccc(F)cc1)C(c1ccccc1)N1CCN(C(=O)c2ccco2)CC1 (stereo not drawn),.,4.7,.,.,.
O=C1CCCC/C1=C\Nc1ccc(Cl)cn1,.,4.3,.,.,.
COc1cc(/C=N/N=C(\N)c2nonc2N)ccc1O,.,.,.,.,.
CCOC(=O)C1(Cc2cccc(OC)c2)CCCN(C(=O)c2ccc(OC)o2)C1 (stereo not drawn),.,.,4.3,.,.
C[C@@H]1CN([C@H](C)CO)C(=O)c2cc(Br)cnc2O[C@H]1CN(C)C(=O)Cc1ccccc1,.,.,.,.,.
COc1ccc(C(C(=O)NCc2ccccc2)N(Cc2cccnc2)C(=O)c2snc(C(N)=O)c2N)cc1OC (stereo not drawn),.,4.3,.,.,.
SMILES,hcDAF-12 act,DAX1 inh-1,DAX1 inh-2,ssDAF12 agonist,hgDAF12 agonist
COC(=O)Cn1nc(-c2ccccc2)c2cccc(C(F)(F)F)c21,.,/,/,.,.
O=C(NCCSc1ccccc1)c1ccccc1,.,.,.,.,12
O=c1[nH]c2ccccc2nc1-c1c[nH]c2ccccc12,6.5,.,.,.,.
COC(=O)[C@]12C[C@H](CC(=O)N3CCSCC3)C(=O)N(Cc3cccc4ccccc34)C1=C[C@H](C(C)(C)C)O[C@@H]2C,.,/,.,.,.
C=CCN=C1NC(CCc2ccccc2)C(C(=O)OC)=C(C)N1Cc1cccc(C(F)(F)F)c1 (stereo not drawn),.,/,.,1.5,.
COc1cc(CNc2ccc3[nH]c(=O)[nH]c3c2)ccc1OCc1ccc(C)cc1,.,.,.,.,12
O=c1oc(-c2ccc(Br)cc2)nc2ccccc12,.,.,.,0.9,.
COc1ccc(-c2csc(NC(=O)C3=COCCO3)n2)c(OC)c1,.,.,3.9,.,.
